The source made the active and inactive calls. The calls were made as follows: active = hit-call score of the fitted dose curve at least 0.9, where 1 is the maximum; inactive = score below 0.9.
Experiments:
[1] = APR_HepG2_CellCycleArrest_24hr: Apredica 24-hour HepG2 Assay for Cell Cycle Arrest (AID 2282905); conditions: imaging, actives raise or lower the signal;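 also: cell cycle arrest scored as ratio of 2N to 4N nuclear DNA content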
Summary of the method: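 Compounds (0.39 to 200 uM, final DMSO 0.5% v/v) are applied to HepG2 cells for 24 hours; cells are then fixed, permeabilized and nuclei labeled with Hoechst 33342. Automated imaging measures DNA content, and activity is fitted in both directions against DMSO.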

[2] = APR_HepG2_NuclearSize_24hr: Apredica 24-hour HepG2 Assay for Nuclear Size (AID 2282907); conditions: high-content imaging, actives raise or lower the signal
Summary of the method: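 Nuclear size is measured by fluorescence high-content imaging of Hoechst-labelled HepG2 nuclei after 24 hr of treatment (0.39–200 uM, 0.5% DMSO). Cells are fixed in 3.7% formaldehyde before staining, and DMSO serves as the baseline for bidirectional curve fitting.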

[3] = APR_HepG2_CellLoss_24hr: Apredica 24-hour HepG2 Assay for Cell Loss (AID 2282908); conditions: high-content imaging;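 as to AC50: fit in both directions so a hit may be cell loss or gain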
Summary of the method: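 Nuclear count serves as the viability measure: treated cells are fixed, permeabilized and labelled with Hoechst 33342, and six images per well are analysed to identify valid nuclei. Doses span 0.39–200 uM, and activity in either direction is scored against DMSO.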

[4] = APR_HepG2_MicrotubuleCSK_24hr: Apredica 24-hour HepG2 Assay for Microtubule CSK Stabilty (AID 2282909); conditions: HepG2 microtubule cytoskeleton imaging, actives raise or lower the signal
Summary of the method: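 Compounds were applied to HepG2 cells for 24 hours across 0.39–200 uM in duplicate, with final DMSO at 0.5% v/v. Fixed, permeabilized cells were labeled for alpha-tubulin and nuclei, and tubulin fluorescence was quantified by imaging, fitted bidirectionally against DMSO.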

[5] = APR_HepG2_MitoticArrest_24hr: Apredica 24-hour HepG2 Assay for Mitotic Arrest (AID 2282910); conditions: high-content imaging, actives raise or lower the signal
Summary of the method: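 Treatment lasted 24 hr in the human HepG2 line at 0.39–200 uM, solvent held at 0.5% DMSO. Fixed cells were stained with Hoechst 33342 and anti-phospho-histone H3, imaged at 20x, and analysed by gain- or loss-of-signal fitting against DMSO.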

[6] = APR_HepG2_MitoMembPot_24hr: Apredica 24-hour HepG2 Assay for Mitochondrial Membrane Potential (AID 2282911); conditions: imaging, actives raise or lower the signal
Summary of the method: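 Mitochondrial membrane potential imaged via MitoTracker Red CMXRos (250 nM, 30 min pre-fixation) in fixed HepG2 cells with Hoechst nuclear identification. Ten concentrations 0.39–200 uM, 24 h treatment, 0.5% DMSO; CCCP as positive control.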

[7] = APR_HepG2_MitoMass_24hr: Apredica 24-hour HepG2 Assay for Mitochondrial Mass (AID 2282912); conditions: high-content imaging, actives raise or lower the signal
Summary of the method: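 After 24 hr of treatment at 0.39 to 200 uM, HepG2 cells take up 250 nM MitoTracker Red CMXRos for 30 min and are then fixed with 3.7% formaldehyde. Per-well images are quantified, and any change in either direction is scored against solvent.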

[8] = APR_HepG2_p53Act_24hr: Apredica 24-hour HepG2 Assay for p53 Activation (AID 2282913); conditions: high-content imaging, actives raise or lower the signal;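 also: p53 protein immunofluorescence averaged per cell in HepG2 with Hoechst nuclei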
Summary of the method: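 Fluorescence imaging of formaldehyde-fixed HepG2 cells labelled for p53 and with Hoechst, 24 h after dosing (0.39–200 uM, duplicate wells, 0.5% v/v DMSO). Signal fitted in both directions relative to DMSO.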

[9] = APR_HepG2_CellCycleArrest_72hr: Apredica 72-hour HepG2 Assay for Cell Cycle Arrest (AID 2282914); conditions: high-content imaging, actives raise or lower the signal
Summary of the method: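 Read-out: nuclear DNA content from Hoechst 33342 high-content imaging (20x, six fields/well) after 3.7% formaldehyde fixation, fitted bidirectionally against DMSO. Treatment was 72 h in HepG2, ten concentrations 0.39–200 uM, duplicate, 0.5% DMSO.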

[10] = APR_HepG2_CellLoss_72hr: Apredica 72-hour HepG2 Assay for Cell Loss (AID 2282915); conditions: high-content imaging
Summary of the method: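 HepG2 cells were exposed for 72 hr to compounds at 0.39–200 uM (ten concentrations, duplicate) in 0.5% v/v final DMSO. Nuclei were stained with Hoechst 33342 after 3.7% formaldehyde fixation, imaged at 20x, and counted; fits bidirectional versus DMSO.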

[11] = APR_HepG2_P-H2AX_72hr: Apredica 72-hour HepG2 Assay for H2AX Phosphorylation (AID 2282916); conditions: imaging, actives raise or lower the signal;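 also: phospho-histone H2A.x immunostain intensity per cell marking DNA damage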
Summary of the method: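 Human hepatoma HepG2 cells are dosed across ten concentrations (0.39 to 200 uM, 0.5% v/v DMSO) and incubated 72 hr. Phospho-histone H2A.x is then detected by antibody staining alongside c-Jun and Hoechst, and quantified by automated fluorescence imaging.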

[12] = APR_HepG2_MitoMembPot_72hr: Apredica 72-hour HepG2 Assay for Mitochondrial Membrane Potential (AID 2282917); conditions: imaging, actives raise or lower the signal
Summary of the method: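 HepG2 cells exposed 72 h to compounds at 0.39–200 uM (0.5% v/v DMSO, duplicates); MitoTracker Red CMXRos 250 nM loaded 30 min before 3.7% formaldehyde fixation, imaged by HCS fluorescence. Bidirectional fit versus DMSO.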

[13] = APR_HepG2_MitoticArrest_72hr: Apredica 72-hour HepG2 Assay for Mitotic Arrest (AID 2282918); conditions: high-content imaging, actives raise or lower the signal
Summary of the method: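 High-content imaging of fixed human HepG2 cells after 72 h compound exposure (0.39–200 uM, duplicates, 0.5% DMSO); mitotic arrest scored from phospho-histone H3 and nuclear Hoechst staining relative to DMSO.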

[14] = APR_HepG2_StressKinase_72hr: Apredica 72-hour HepG2 Assay for Stress Kinase (AID 2282921); conditions: HepG2 stress kinase (phospho-c-Jun) imaging, actives raise or lower the signal
Summary of the method: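 After a 72 h compound treatment spanning 0.39 to 200 uM, formaldehyde-fixed cells are labelled for phosphorylated c-Jun and nuclei, imaged by automated fluorescence microscopy, and activity is fitted in both directions relative to DMSO controls.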

[15] = APR_HepG2_StressKinase_24hr: Apredica 24-hour HepG2 Assay for Stress Kinase (AID 2282922); conditions: HepG2 stress kinase (phospho-c-Jun) imaging, actives raise or lower the signal
Summary of the method: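 After 24 hr compound treatment (up to 200 uM, final DMSO 0.5% v/v), HepG2 cells are fixed and multiplex-labeled; phospho-c-Jun intensity is captured by high-content fluorescence imaging and analyzed relative to DMSO.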

[16] = APR_HepG2_MitoMass_72hr: Apredica 72-hour HepG2 Assay for Mitochondrial Mass (AID 2282924); conditions: high-content imaging, actives raise or lower the signal;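 also: MitoTracker Red CMXRos stain intensity per cell imaged as mitochondrial mass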
Summary of the method: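 Steps: treat HepG2 72 hr (0.39–200 uM, duplicate wells); load MitoTracker Red CMXRos, 250 nM, 30 min; fix with 3.7% formaldehyde, permeabilise with 0.5% Triton X-100; capture images, nuclei via Hoechst 33342; fit bidirectionally against DMSO.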

[17] = APR_HepG2_NuclearSize_72hr: Apredica 72-hour HepG2 Assay for Nuclear Size (AID 2282925); conditions: high-content imaging, actives raise or lower the signal
Summary of the method: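 Compounds (0.39–200 uM, final DMSO 0.5%) were applied to HepG2 for 72 hr. Cells were then formaldehyde-fixed, permeabilized and labelled with Hoechst 33342. Nuclear diameter was quantified from six images per well.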

[18] = APR_HepG2_P-H2AX_24hr: Apredica 24-hour HepG2 Assay for H2AX Phosphorylation (AID 2282920); conditions: high-content imaging, actives raise or lower the signal
Summary of the method: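 High-content imaging of phospho-histone H2A.x immunofluorescence, nuclei counterstained with Hoechst 33342, in fixed HepG2 cells. Compounds ran 0.39–200 uM in duplicate for 24 h, final DMSO 0.5%. Signal change fitted both directions against DMSO.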

[19] = APR_HepG2_p53Act_72hr: Apredica 72-hour HepG2 Assay for p53 Activation (AID 2282923); conditions: high-content imaging, actives raise or lower the signal;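 also: average cellular p53 protein immunofluorescence intensity in HepG2 cells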
Summary of the method: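 Imaging-based endpoint: after 72 hr compound exposure (up to 200 uM, 0.5% DMSO), fixed and permeabilized monolayers were labelled with anti-p53 antibody and imaged; signal change in either direction was fitted relative to DMSO controls.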

Measured: AC50

O=C1CCC(C2CCCCC2)CC1
active: [6] 19.8 µM
not listed: [18] | [19]
inactive: all other assays above

CC1(C)NC(=O)N(c2ccc([N+](=O)[O-])c(C(F)(F)F)c2)C1=O
active: [10] 38.6 µM
not listed: [15]
inactive: all other assays above

O=C1c2ccccc2C(=O)N1CCc1noc(-c2ccc(CN3CCCCCC3)s2)n1
not listed: [18]
inactive: all other assays above

O=C=NCCCCCCN=C=O
not listed: [15] | [18]
inactive: all other assays above

CN(C)c1ccc(C(=C2C=CC(=[N+](C)C)C=C2)c2ccc(N(C)C)cc2)cc1
inactive: [2] | [7] | [17]
active: [1] 0.747 µM | [3] 6.05 µM | [4] 22 µM | [5] 4.66 µM | [6] 27.3 µM | [8] 2.93 µM | [9] 407 nM | [10] 3.23 µM | [11] 4.24 µM | [12] 384 nM | [13] 4.11 µM | [18] 4.3 µM | [14] 40 µM | [16] 0.0403 µM

CCCCCCCCCCCC[N+](C)(C)C
inactive: [2] | [4] | [6] | [9] | [12] | [16] | [17]
active: [1] 59 µM | [3] 75.6 µM | [5] 50.2 µM | [7] 180 µM | [8] 49.5 µM | [10] 41.7 µM | [11] 75.4 µM | [13] 13.2 µM | [18] 50.4 µM | [14] 100 µM

Cc1ccc(C(C)C)cc1
not listed: [18]
inactive: all other assays above

Cc1occc1C(=O)Nc1ccc(C(=O)N2CCC(F)(F)/C(=C\C(=O)N3CCC(N4CCCCC4)CC3)c3ccccc32)cc1
active: [1] 34.9 µM | [3] 16.2 µM | [10] 12.3 µM | [13] 20.7 µM
not listed: [18] | [19]
inactive: all other assays above

O=C(O)Cn1c(=O)n(Cc2ccc(Br)cc2F)c(=O)c2ccc(Cl)cc21
not listed: [15] | [18] | [19]
inactive: all other assays above

CN1C(=O)CC[C@H]1c1cccnc1
not listed: [18] | [19]
inactive: all other assays above

Cc1cc2c(cc1C(F)(F)F)N(C(=O)Nc1ccc(Oc3cccnc3C)nc1)CC2
inactive: [2] | [6] | [7] | [9] | [12] | [16] | [17]
active: [1] 2.58 µM | [3] 50.2 µM | [4] 43.6 µM | [5] 56.2 µM | [8] 45.7 µM | [10] 9.35 µM | [11] 22.2 µM | [13] 46.3 µM | [14] 20.1 µM | [15] 26.2 µM

Oc1ccc2ccccc2c1
not listed: [15] | [18]
inactive: all other assays above

CCCCCCCCCCCCO
active: [16] 119 µM
not listed: [19]
inactive: all other assays above

O=C1O[C@H]([C@@H](O)CO)C(O)=C1O
active: [10] 16.1 µM | [11] 11.2 µM | [13] 7.73 µM | [19] 10.5 µM | [17] 11.1 µM
not listed: [15] | [18]
inactive: all other assays above

Source: PubChem BioAssay (EPA / NIEHS)
